Laboratory results taken from PubChem BioAssay (NCATS).
Inconclusive results are not listed. Active and inactive are the calls of the source. The call rests on the fitted dose curve; in most records, active means well fitted inhibition curve with a large enough effect; inconclusive means small, poorly fitted or top-dose-only effect; inactive means flat fitted curve, though single readings scatter. Starred links: 1 amine or outer side, 2 acyl side, 3 side chain; linkers in the order of their positions; H or OH if unused. Positions of bridges follow the written chain, without caps; N, C: chain ends. Non-standard residues stand in square brackets, D forms with d. Residues, ends and D or L forms follow the SMILES beside them. Chains are numbered I, II in the order given. Actinocin(9to1) = Cc1c2oc3c(C)ccc(C(=O)[*:1])c3nc-2c(C(=O)[*:2])c(N)c1=O; NMeV = CN[CH](C(=O)O)C(C)C; Sar = CNCC(=O)O

Columns and labels:
CRL-7250 = normal cell line; experiment: Cytotoxic Profiling of Annotated Libraries Using Quantitative High-Throughput Screening (AID 1296008); conditions: Five cell lines viability, CellTiter-Glo ATP luminescence, 48-72 h; max response: active compounds read low; further: potency means the concentration at half of the fitted maximal effect; on max response: on the % scale 0 is the no-effect control and ±100 the full control effect
Method in brief: (§1)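 Cells exposed to compounds for 48 or 72 hr at 37 degrees Celsius. Viability read as ATP-coupled luminescence with CellTiter-Glo after 10 min at room temperature.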

HEK293 = experiment: as above; conditions: Five cell lines viability, CellTiter-Glo ATP luminescence, 48-72 h; max response: active compounds read low
Method in brief: as §1

HaCat [1] = experiment: as above; conditions: Five cell lines viability, CellTiter-Glo ATP luminescence, 48-72 h; max response: active compounds read low
Method in brief: as §1

KB-3-1 = experiment: as above; conditions: Five cell lines viability, CellTiter-Glo ATP luminescence, 48-72 h; max response: active compounds read low
Method in brief: as §1

NIH3T3 = experiment: as above; conditions: Five cell lines viability, CellTiter-Glo ATP luminescence, 48-72 h; max response: active compounds read low
Method in brief: as §1

HACAT [2] = experiment: qHTS assay to identify novel small-molecules to repurpose for Merkel cell carcinoma treatment (AID 1296009); conditions: MCC and control cell lines, CellTiter-Glo viability, 72 h; at 44.8 µM (top of the series) unless noted
Method in brief: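 Cells were treated for 72 hr at 37 degree celsius with compounds in 8- or 11-point dose response. Viability was read by CellTiter-Glo luminescence, normalized to no-cell (cytotoxicity) and DMSO controls.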
Further: nearly all actives have a fitted effect of over 60% in size.

O=C(NNC(=O)c1ccc(CNS(=O)(=O)c2ccc(F)c(Cl)c2)cc1)c1ccccc1
inactive: outcome (CRL-7250) | max response (HEK293) 4.45% | outcome (HaCat [1]) | max response (KB-3-1) 0.725% | outcome (NIH3T3) | outcome (HACAT [2])

N#Cc1c(NC(=O)c2cccc3ccccc23)sc2c1CCCC2
inactive: outcome (HaCat [1]) | outcome (HACAT [2])
active: Potency (CRL-7250) 1320 nM | Potency (HEK293) 372 nM | Potency (KB-3-1) 469 nM | Potency (NIH3T3) 332 nM

C[C@H](CCC(=O)O)[C@H]1CC[C@H]2[C@@H]3[C@H](O)C[C@@H]4C[C@H](O)CC[C@]4(C)[C@@H]3CC[C@]12C
inactive: max response (CRL-7250) 2.36% | max response (HEK293) -7.11% | outcome (HaCat [1]) | max response (KB-3-1) 1.89% | outcome (NIH3T3) | outcome (HACAT [2])

CCCc1nc(C(C)(C)O)c(C(=O)O)n1Cc1ccc(-c2ccccc2-c2nn[nH]n2)cc1
inactive: outcome (CRL-7250) | outcome (HEK293) | outcome (HaCat [1]) | max response (KB-3-1) 0.595% | outcome (NIH3T3) | outcome (HACAT [2])

Nc1nc(=O)n([C@H]2CSC(CO)O2)cc1F (some centres not stated)
inactive: max response (CRL-7250) -8.43% | outcome (HEK293) | outcome (HaCat [1]) | max response (KB-3-1) 9.64% | outcome (NIH3T3) | outcome (HACAT [2])

C[C@H]1C[C@H]2[C@@H]3CCC4=CC(=O)C=C[C@]4(C)[C@@H]3C(=O)C[C@]2(C)[C@@]1(O)C(=O)CO
inactive: max response (CRL-7250) -3.73% | max response (HEK293) 3.81% | outcome (HaCat [1]) | max response (KB-3-1) 4.3% | outcome (NIH3T3) | outcome (HACAT [2])

NC1=N[C@H]2[C@H](CS[C@H]2CCCCC(=O)O)N1
inactive: outcome (CRL-7250) | max response (HEK293) -4.7% | outcome (HaCat [1]) | outcome (KB-3-1) | max response (NIH3T3) -0.4% | outcome (HACAT [2]) inactive [at 17.4 µM]

Nc1ccn(C[C@@H](CO)OCP(=O)(O)O)c(=O)n1
inactive: max response (CRL-7250) 3.98% | max response (HEK293) -0.164% | outcome (HaCat [1]) | outcome (KB-3-1) | max response (NIH3T3) 0.667% | outcome (HACAT [2]) inactive [at 17.4 µM]

OC[C@H]1OC(O)C[C@@H](O)[C@H]1O (some centres not stated)
inactive: outcome (CRL-7250) | outcome (HEK293) | outcome (HaCat [1]) | max response (KB-3-1) 2.18% | outcome (NIH3T3) | outcome (HACAT [2])

NC(=O)Nc1cc(-c2ccc(CN3CCOCC3)cc2)sc1C(N)=O
active: Potency (CRL-7250) 13200 nM | Potency (HEK293) 5260 nM | Potency (HaCat [1]) 332 nM | Potency (KB-3-1) 7430 nM | Potency (NIH3T3) 662 nM

C=CCNC1=C2C[C@@H](C)C[C@H](OC)[C@@H](O)[C@@H](C)C=C(C)[C@H](OC(N)=O)[C@@H](OC)C=CC=C(C)C(=O)NC(=CC1=O)C2=O
active: Potency (CRL-7250) 296 nM | Potency (HEK293) 935 nM | Potency (HaCat [1]) 590 nM | Potency (KB-3-1) 105 nM | Potency (NIH3T3) 526 nM

COc1cc([C@@H]2c3cc4c(cc3[C@H](O)[C@H]3COC(=O)[C@@H]23)OCO4)cc(OC)c1OC
active: Potency (CRL-7250) 296 nM | Potency (HEK293) 132 nM | Potency (KB-3-1) 235 nM | Potency (NIH3T3) 187 nM
inactive: max response (HaCat [1]) 4.88%

O=C(O)CCCCC(CCSCc1ccccc1)SCc1ccccc1 (configuration not stated)
inactive: max response (CRL-7250) 0.756% | max response (HEK293) -0.529% | outcome (HaCat [1]) | outcome (KB-3-1) | max response (NIH3T3) 2.24% | outcome (HACAT [2])

NC(=O)c1ncn([C@@H]2O[C@H](CO)[C@@H](O)[C@@H]2O)c1N
inactive: max response (CRL-7250) -3.14% | max response (HEK293) 2.62% | outcome (HaCat [1]) | max response (KB-3-1) 1.9% | outcome (NIH3T3) | outcome (HACAT [2])

Cc1c2oc3c(C)ccc(C(=O)NC4C(=O)NC(C(C)C)C(=O)N5CCCC5C(=O)N(C)CC(=O)N(C)C(C(C)C)C(=O)OC4C)c3nc-2c(C(=O)NC2C(=O)NC(C(C)C)C(=O)N3CCCC3C(=O)N(C)CC(=O)N(C)C(C(C)C)C(=O)OC2C)c(N)c1=O (configuration not stated) (I: TVP[Sar][NMeV] / II: TVP[Sar][NMeV]; ester I:1-I:C, II:1-II:C; linker I:N-II:N via Actinocin(9to1); configuration not given here)
inactive: max response (CRL-7250) -99.9% | max response (HEK293) -93.3% | max response (HaCat [1]) -104% | max response (NIH3T3) -100%
active: Potency (KB-3-1) 0.0662 nM

CC(C)(C)[N+]([O-])=Cc1ccc(S(=O)(=O)O)cc1S(=O)(=O)O
inactive: max response (CRL-7250) 1.88% | max response (HEK293) -0.289% | max response (HaCat [1]) -17.9% | max response (KB-3-1) 9.38% | max response (NIH3T3) 0.254%

Cc1cc(O)c2c(c1)C(=O)c1cccc(O)c1C2=O
inactive: outcome (CRL-7250) | outcome (HEK293) | max response (HaCat [1]) -2.05% | max response (KB-3-1) 4.24% | max response (NIH3T3) 4.67%

OC[C@@H](O)[C@@H](O)[C@H](O)[C@@H](O)CO
inactive: max response (CRL-7250) 0.947% | max response (HEK293) 2.06% | outcome (HaCat [1]) | outcome (KB-3-1) | max response (NIH3T3) -2.12% | outcome (HACAT [2])
